Calls of active or inactive are those of the source.
Key:
[1] = small molecules captured by biotinylated probe aFSTL3 – biochemical, small-molecule microarray, fluorescence 635/667, stem cell growth factor project, primary screen (AID 1064); conditions: higher = more signal;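 further: measures binding of the biotinylated anti-FSTL3 antibody to printed compounds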
[2] = binders from COS7 lysate, DM2A8 probe, primary screen, torsin A project, cell lysate, small-molecule microarray, fluorescence 635/667 (AID 1065); conditions: higher = more signal, COS7 lysate expressing mutant human TOR1A
[3] = small molecules captured by biotinylated probe aFGF2 – biochemical, small-molecule microarray, fluorescence 635/667, stem cell growth factor project, primary screen (AID 1067); conditions: higher = more signal;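 further: measures binding of biotinylated aFGF2 protein to printed compounds on slides; z-score merges feature fluorescence and signal-to-noise across triplicate slides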
[4] = small molecules captured by biotinylated probe aFGF10 – biochemical, small-molecule microarray, fluorescence 635/667, stem cell growth factor project, primary screen (AID 1071); conditions: higher = more signal;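 further: score merges 667 nm spot intensity and signal to noise from triplicate slides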
[5] = molecular target: Neurogenic locus notch homolog protein 2 (Homo sapiens) (UniProt Q04721); assay: small molecules binding Notch2 protein – biochemical, small-molecule microarray, 635 nm fluorescence, stem cell growth factors, primary screen (AID 1073); conditions: higher = more signal
[6] = molecular target: Pro-neuregulin-1, membrane-bound isoform (Homo sapiens) (UniProt Q02297); assay: small molecules binding neuregulin-1 protein – biochemical, small-molecule microarray, fluorescence 635/667, psychiatric disease protein project, primary screen (AID 1075); conditions: NRG1 binding, 635 nm fluorescence, higher = more signal;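 further: score combines 667 nm spot fluorescence with signal to noise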
[7] = tested on: Neuregulin-1 EGF-like domain; assay: small molecules binding NRG1 EGF domain – biochemical, small-molecule microarray, 635 nm fluorescence, primary screen (AID 1081); conditions: higher = more signal;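 further: binding of the protein to compounds printed on small-molecule microarray slides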
[8] = FRG1 expression reporter modulators in myotubes – cell-based, C2C12 myotubes, firefly/Renilla luciferase, luminescence, FRG1 inhibition for FSHD, primary screen (AID 1084); conditions: FRG1 promoter luciferase, higher = more signal, called active from +8 up or from −8 down
[9] = small molecules captured by biotinylated probe aFST – biochemical, small-molecule microarray, fluorescence 635/667, stem cell growth factor project, primary screen (AID 1086); conditions: higher = more signal;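 further: score merges 667 nm fluorescence with signal-to-noise of each printed compound spot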
[10] = binders of probe aHhip on microarray, primary screen, stem cell growth factor project, biochemical, small-molecule microarray, fluorescence 635/667 (AID 1087); conditions: higher = more signal;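 further: score merges spot fluorescence at 667nm with spot signal to noise ratio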

Chain of Pro-neuregulin-1, membrane-bound isoform (Homo sapiens) (Q02297 whole entry, looked up, the tested form may be a part, canonical isoform): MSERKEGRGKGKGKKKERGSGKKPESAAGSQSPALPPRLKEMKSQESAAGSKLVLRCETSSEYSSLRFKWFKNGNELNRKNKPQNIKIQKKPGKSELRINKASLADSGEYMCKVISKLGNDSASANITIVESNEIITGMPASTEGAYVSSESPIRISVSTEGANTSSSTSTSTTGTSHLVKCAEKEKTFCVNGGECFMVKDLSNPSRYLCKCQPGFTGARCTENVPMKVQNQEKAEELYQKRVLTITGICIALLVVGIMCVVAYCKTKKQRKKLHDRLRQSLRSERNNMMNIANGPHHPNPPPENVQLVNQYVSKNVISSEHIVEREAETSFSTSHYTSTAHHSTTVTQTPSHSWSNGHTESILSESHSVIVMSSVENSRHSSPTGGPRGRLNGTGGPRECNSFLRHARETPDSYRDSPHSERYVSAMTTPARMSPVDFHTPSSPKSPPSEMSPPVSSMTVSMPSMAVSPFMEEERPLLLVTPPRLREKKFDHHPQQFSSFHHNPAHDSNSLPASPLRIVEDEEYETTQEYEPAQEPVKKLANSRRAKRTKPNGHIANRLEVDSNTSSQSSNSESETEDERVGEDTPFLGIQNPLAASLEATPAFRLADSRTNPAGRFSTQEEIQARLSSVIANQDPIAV
Chain of Neurogenic locus notch homolog protein 2 (Homo sapiens) (Q04721 whole entry, looked up, canonical isoform): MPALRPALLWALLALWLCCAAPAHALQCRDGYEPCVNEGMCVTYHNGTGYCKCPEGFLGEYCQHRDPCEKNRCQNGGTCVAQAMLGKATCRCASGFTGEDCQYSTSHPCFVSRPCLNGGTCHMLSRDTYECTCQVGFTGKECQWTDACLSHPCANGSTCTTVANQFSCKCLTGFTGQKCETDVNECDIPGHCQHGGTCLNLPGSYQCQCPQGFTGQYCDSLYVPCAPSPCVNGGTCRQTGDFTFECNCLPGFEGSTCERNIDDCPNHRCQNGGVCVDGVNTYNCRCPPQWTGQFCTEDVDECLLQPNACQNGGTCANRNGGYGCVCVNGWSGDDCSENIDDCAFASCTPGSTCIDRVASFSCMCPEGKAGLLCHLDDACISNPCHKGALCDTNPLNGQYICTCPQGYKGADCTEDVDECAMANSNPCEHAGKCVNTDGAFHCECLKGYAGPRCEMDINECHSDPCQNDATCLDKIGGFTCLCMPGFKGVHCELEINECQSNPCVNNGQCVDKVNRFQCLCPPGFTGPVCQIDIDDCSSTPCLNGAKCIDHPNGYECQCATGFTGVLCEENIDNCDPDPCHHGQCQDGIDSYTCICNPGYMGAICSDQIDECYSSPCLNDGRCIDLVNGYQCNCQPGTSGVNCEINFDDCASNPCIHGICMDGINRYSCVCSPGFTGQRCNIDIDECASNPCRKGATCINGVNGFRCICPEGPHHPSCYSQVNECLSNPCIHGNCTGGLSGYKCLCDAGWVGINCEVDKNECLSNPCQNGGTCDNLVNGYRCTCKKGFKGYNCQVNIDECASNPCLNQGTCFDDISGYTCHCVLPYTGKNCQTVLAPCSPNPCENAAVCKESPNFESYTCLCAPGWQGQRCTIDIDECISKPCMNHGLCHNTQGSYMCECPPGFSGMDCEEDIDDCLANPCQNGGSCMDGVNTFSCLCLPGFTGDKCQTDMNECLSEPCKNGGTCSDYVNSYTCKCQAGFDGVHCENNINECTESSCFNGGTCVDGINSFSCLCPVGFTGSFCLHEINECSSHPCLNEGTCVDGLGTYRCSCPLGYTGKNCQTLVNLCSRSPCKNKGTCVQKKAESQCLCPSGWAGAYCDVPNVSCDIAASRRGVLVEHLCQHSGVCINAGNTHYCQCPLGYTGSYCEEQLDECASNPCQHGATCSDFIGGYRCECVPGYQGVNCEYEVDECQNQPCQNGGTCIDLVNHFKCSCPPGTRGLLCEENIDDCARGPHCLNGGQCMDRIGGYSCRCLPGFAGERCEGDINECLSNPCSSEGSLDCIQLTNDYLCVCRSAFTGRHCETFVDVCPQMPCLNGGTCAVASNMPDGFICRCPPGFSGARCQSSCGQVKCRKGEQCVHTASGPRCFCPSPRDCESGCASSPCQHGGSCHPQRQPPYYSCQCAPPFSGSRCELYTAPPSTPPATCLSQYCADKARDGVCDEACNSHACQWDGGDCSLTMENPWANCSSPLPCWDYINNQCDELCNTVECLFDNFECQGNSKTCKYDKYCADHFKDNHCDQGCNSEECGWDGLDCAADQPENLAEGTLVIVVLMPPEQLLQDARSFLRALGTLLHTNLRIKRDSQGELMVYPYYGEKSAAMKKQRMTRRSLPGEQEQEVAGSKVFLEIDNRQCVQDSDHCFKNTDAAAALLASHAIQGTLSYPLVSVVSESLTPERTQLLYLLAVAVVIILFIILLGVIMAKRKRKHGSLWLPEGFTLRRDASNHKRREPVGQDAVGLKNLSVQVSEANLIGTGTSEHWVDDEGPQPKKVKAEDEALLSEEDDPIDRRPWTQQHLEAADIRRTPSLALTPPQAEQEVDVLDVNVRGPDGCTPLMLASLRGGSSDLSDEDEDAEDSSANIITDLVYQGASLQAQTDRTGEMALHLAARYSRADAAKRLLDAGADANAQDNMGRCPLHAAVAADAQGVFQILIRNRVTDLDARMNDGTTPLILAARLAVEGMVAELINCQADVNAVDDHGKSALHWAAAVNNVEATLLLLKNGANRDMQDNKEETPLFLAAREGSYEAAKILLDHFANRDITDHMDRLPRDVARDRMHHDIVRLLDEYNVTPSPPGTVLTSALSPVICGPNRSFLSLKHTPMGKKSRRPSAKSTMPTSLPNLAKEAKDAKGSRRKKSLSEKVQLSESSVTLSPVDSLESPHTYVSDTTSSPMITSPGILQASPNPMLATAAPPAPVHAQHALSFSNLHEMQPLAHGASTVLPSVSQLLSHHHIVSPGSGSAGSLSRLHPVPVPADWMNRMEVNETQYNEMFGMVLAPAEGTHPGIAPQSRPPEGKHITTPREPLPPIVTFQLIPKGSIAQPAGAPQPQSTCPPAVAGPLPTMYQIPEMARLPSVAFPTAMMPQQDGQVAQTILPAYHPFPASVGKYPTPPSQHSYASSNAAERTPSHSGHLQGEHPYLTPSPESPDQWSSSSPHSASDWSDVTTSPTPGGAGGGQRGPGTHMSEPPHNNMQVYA

Row | SMILES | composite z-score [1] | composite z-score [2] | composite z-score [3] | composite z-score [4] | composite z-score [5] | composite z-score [6] | composite z-score [7] | z-score [8] | composite z-score [9] | composite z-score [10]
1 | [N-]=[N+]=Nc1ccccc1C[C@@]1(C(=O)N2CCCCC2)N=C(c2ccc(OCCCO)cc2)O[C@@H]1c1ccccc1N=[N+]=[N-] | 1.23 | 0.436 | 0.286 | 0.758 | 1.6 | 0.429 | 1.17 | -2.04 (inactive) | 1.14 | -0.121
2 | CCOc1ccc(N2C(=O)CSC2c2cccc([N+](=O)[O-])c2)cc1 (stereo not given) | -0.368 | -0.113 | 0.0525 | 0.839 | 1.22 | 1.64 | 1.29 | 0.541 (inactive) | 0.569 | -0.199
3 | O=C(O)C1N=C(c2ccc(OCCCO)cc2)N(c2ccccc2)O1 (stereo not given) | 0.158 | 0.0642 | -0.0474 | 0.499 | 0.778 | -0.145 | 0.527 | 2.09 (inactive) | -0.288 | -0.136
4 | CCCCCCc1nc(-c2ccc(-c3ccc(Cl)c(Cl)c3)o2)cc2c1[Si](C(C)C)(C(C)C)O[C@H]2c1ccccc1 | 0.0771 | -0.543 | -0.116 | -0.379 | -0.797 | 0.501 | -0.412 | 0.213 (inactive) | -0.265 | 0.0505
5 | Cc1ccc(S[C@]2(C(=O)O)CC(=O)N(C(C)C)[C@@H]2c2ccc(CO)cc2)cc1 | 0.125 | 0.552 | -0.172 | -0.0563 | -0.445 | -0.226 | 0.751 | -0.175 (inactive) | -0.735 | -0.189
6 | CO[C@H]1O[C@H](CO)[C@@H](OC(=O)Nc2ccccc2)[C@@H]2OC(=O)[C@@H](Cc3ccc4ccccc4c3)C/C=C/C[C@H](Cc3ccc4ccccc4c3)C(=O)O[C@@H]12 | 0.0395 | 0.821 | 0.126 | 0.908 | 0.336 | 0.915 | 0.965 | -1.62 (inactive) | 0.316 | -0.191
7 | CC(C)N1CC=CC23O[C@@H]4C=CCOC(=O)[C@@H]4[C@H]2C(=O)N(CCCCCO)[C@@H]3C1=O (stereo not given in full) | -0.354 | 0.272 | -0.153 | -0.267 | -0.669 | 0.24 | 1.27 | -0.907 (inactive) | -0.308 | -0.132
8 | CC(c1ccccc1)C(O)C1C=CC2C(=O)N(c3ccccc3)C(=O)C2N1Nc1ccccc1 (stereo not given) | -0.245 | 0.2 | 0.0878 | 1.13 | 1.55 | 1.53 | 1.34 | -1.41 (inactive) | 1.38 | 0.179
9 | O=C(NC1CC1)[C@@H]1c2ccccc2C(=O)N(Cc2cc(F)cc(C(F)(F)F)c2)[C@H]1c1ccc(CO)cc1 | 0.388 | 0.195 | -0.172 | 0.327 | -0.697 | -0.13 | 1.04 | -0.594 (inactive) | 0.254 | -0.194
10 | C[C@H]1C2[C@H](Cc3ccccc3)NC(=O)[C@]23C(=O)NCC(=O)N2CCC[C@H]2C(=O)NC/C=C/CCC/C=C/C3[C@@H]2O[C@]12C (stereo not given in full) | -0.106 | -0.511 | -0.191 | -0.261 | -0.754 | -0.0754 | -0.125 | -0.111 (inactive) | -0.653 | -0.249
11 | O=C(NCCN1CCOCC1)[C@@H]1c2ccccc2C(=O)N(Cc2cc(C(F)(F)F)cc(C(F)(F)F)c2)[C@H]1c1ccc(CO)cc1 | 0.284 | 0.183 | -0.116 | -0.214 | -1.28 | 1.27 | 1.25 | 0.0006 (inactive) | 0.0794 | -0.0994
12 | O=C1OCCC=C[C@H]2OC34C=CCN(CCN5CCOCC5)C(=O)[C@H]3N(CCCCCO)C(=O)[C@@H]4C12 (stereo not given in full) | -0.391 | 1.84 | -0.203 | 0.0681 | -0.419 | 1.06 | 1.42 | -0.521 (inactive) | -0.324 | -0.0994
13 | CC(=O)n1cc(C(O)C2C=CC3C(=O)NC(=O)C3N2Nc2ccccn2)c2ccccc21 (stereo not given) | 0.125 | 0.0908 | -0.0583 | 0.122 | 0.887 | 0.298 | 1.27 | 1.15 (inactive) | 0.221 | -0.179
14 | COc1ccc([Si](C)(C)[C@@H]2[C@@H](CC(=O)N3Cc4ccccc4C[C@H]3CO)O[C@]3(C(=O)N(Cc4cccc(N5CCC5=O)c4)c4ccccc43)[C@H]2C)cc1 | -0.0762 | 0.3 | -0.07 | 0.507 | 0.596 | 0.592 | 1.22 | -1.07 (inactive) | 0.113 | 0.35
15 | O=C1C[C@@](C(=O)NCc2ccccc2)(c2ccc([N+](=O)[O-])cc2)[C@@H](c2ccc(CO)cc2)N1CC12CC3CC(CC(C3)C1)C2 | -0.237 | 0.447 | 0.0024 | 0.435 | 0.815 | 0.939 | 1.27 | -2.72 (inactive) | 0.282 | -0.0994
16 | C#CCN1[C@@H](Cc2ccc(O)cc2)C(=O)O[C@H](Cc2ccccc2)[C@@H]1/C=C/C1CC1 | -0.353 | 0.336 | -0.142 | 0.199 | -0.586 | -0.37 | 0.207 | -3.33 (inactive) | 0.0959 | -0.279
17 | CCCCN1CC=CC23O[C@@H]4/C=C\CCCOC(=O)C4[C@H]2C(=O)N(CCCCCO)[C@@H]3C1=O (stereo not given in full) | 0.485 | -0.465 | -0.0985 | -0.0739 | -0.901 | -1.18 | 1.26 | 0.368 (inactive) | -0.804 | -0.249
18 | CC=CC(O)C1C=CC2C(=O)N(C)C(=O)C2N1N(c1ccccc1)c1ccccc1 (stereo not given) | -0.108 | 0.273 | -0.0567 | 0.367 | 1.44 | 0.837 | 1.12 | 0.621 (inactive) | -0.132 | -0.201
19 | COc1ccccc1CN1C(=O)c2ccccc2[C@@H](C(=O)NCc2ccccc2)[C@@H]1c1ccc(CO)cc1 | -0.232 | 0.939 | -0.171 | -0.298 | 0.0668 | 1.1 | 1.26 | -2.9 (inactive) | 0.635 | -0.34
20 | O=C(CS)NCCCCCNC(=O)[C@H]1C[C@H]2C(=O)NCC(=O)N2[C@H]1c1ccc(O)cc1 | 0.205 | 0.354 | -0.159 | -0.583 | -1.4 | -0.83 | -0.0307 | 1.41 (inactive) | -0.753 | -0.204
21 | [N-]=[N+]=Nc1ccccc1C[C@]1(C(=O)N2CCCCC2)COC(c2ccc(OCCCO)cc2)=N1 | -0.11 | 0.0405 | 0.0605 | 0.87 | 0.708 | 1.64 | 0.995 | -2.42 (inactive) | 0.755 | -0.353
22 | CC(=O)Nc1cc(Br)ccc1C(=O)NCc1ccccc1 | -0.16 | -0.0459 | 0.0213 | -0.0284 | 0.359 | 0.685 | 1.23 | 0.0163 (inactive) | -0.0314 | -0.226
23 | COc1ccc(NC(=O)O[C@H]2[C@H](OC(=O)c3cc4ccccc4[nH]3)[C@@H](OC(=O)c3cc4ccccc4[nH]3)[C@@H](OC)O[C@@H]2CO)cc1 | -0.147 | 0.0444 | 0.0014 | 0.528 | 0.23 | 0.765 | 0.543 | 2.22 (inactive) | 0.0417 | 0.21
24 | COCCOC(=O)N1C(=O)[C@@]2(c3ccccc31)[C@H](C(=O)N1CCc3cc(OC)c(OC)cc3C1)[C@H]1C(=O)O[C@H](c3ccccc3)[C@H](c3ccccc3)N1[C@@H]2c1ccc(O)cc1 | -0.159 | 0.706 | -0.0303 | 0.647 | 1.28 | 0.832 | 1.26 | -2.26 (inactive) | -0.0345 | 0.0302
25 | O=C1NC(=O)C2C1C=CC(C(O)c1ccc(I)cc1)N2Nc1ccc(Cl)cc1Cl (stereo not given) | 0.256 | -0.396 | -0.0085 | 0.29 | 1.43 | 1.49 | 0.991 | -0.526 (inactive) | 0.794 | -0.321
26 | OCCCC1=CC(C2CC2)N(Cc2cccc(OC(F)(F)F)c2)CC1 (stereo not given) | -0.367 | 0.406 | -0.208 | -0.771 | -0.464 | -0.106 | 0.677 | 0.606 (inactive) | -0.658 | -0.0373
27 | CS(=O)(=O)CCOC(=O)C1=CC(CCCO)=CC(c2ccc(CN3CCCC3)cc2)N(Cc2cccc(OC(F)(F)F)c2)C=C1C(=O)OCCS(C)(=O)=O (stereo not given) | 0.384 | 0.851 | 0.0036 | 0.952 | 0.978 | 0.691 | 0.909 | 0.173 (inactive) | 0.66 | 0.154
28 | CCCC1(C(=O)OC)C=C2C(=C(c3ccccc3)C(=O)C2C)CN1 (stereo not given) | 1.43 | -0.289 | -0.0869 | -0.121 | 0.725 | 0.768 | 0.861 | 2.51 (inactive) | 0.387 | 0.154
29 | COC(=O)[C@@]1(Cc2ccccc2)[C@H]2c3cc(C(=O)N4CCCC4)n(Cc4ccc(O)c(OC)c4)c3C[C@H]2CN1C(=O)c1ccccc1 | 0.528 | -0.162 | 0.185 | 0.0854 | 1.53 | 1.66 | 1.39 | -0.433 (inactive) | 1.04 | 0.651

Source: PubChem BioAssay
